This passage reports outcome and AC50 results from PubChem BioAssay (EPA / NIEHS).

Conditions in all cases: mRNA level, 48 h; actives raise or lower the signal
Read-out in experiment [1]: ABC Transporter (ABCB1), ABCB1 (gene 5243)
In words: LTEA_HepaRG_ABCB1: Life Technologies and Expression Analysis (LTEA) Assay for ABC Transporter (ABCB1) using HepaRG (AID 2283460). The gist of the method:
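Human liver HepaRG line treated 48 h with up to 100 uM compound (eight half-log points, 0.5% DMSO); ABCB1 mRNA change fitted bidirectionally against DMSO controls.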

Read-out in experiment [2]: growth arrest and DNA damage 45 (GADD45B), GADD45B (gene 4616)
In words: LTEA_HepaRG_GADD45B: Life Technologies and Expression Analysis (LTEA) Assay for growth arrest and DNA damage 45 (GADD45B) using HepaRG (AID 2283461). An outline of the steps:
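Transcript level quantified by Fluidigm TaqMan qRT-PCR with three housekeeping genes for normalization, analyzed for up- or down-regulation against 0.5% DMSO. HepaRG cultures dosed 48 h at eight half-log concentrations up to 100 uM, duplicates.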

Read-out in experiment [3]: ABC Transporter (ABCC3), ABCC3 (gene 8714)
In words: LTEA_HepaRG_ABCC3: Life Technologies and Expression Analysis (LTEA) Assay for ABC Transporter (ABCC3) using HepaRG (AID 2283462). The gist of the method: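 Transcript level by TaqMan qRT-PCR, normalised to three housekeeping genes, fitted in both directions relative to vehicle. Chemicals tested in duplicate at eight half-log concentrations up to 100 uM for 48 h on HepaRG cells (0.5% DMSO).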

Read-out in experiment [4]: ABC Transporter (ABCC2), ABCC2 (gene 1244)
In words: LTEA_HepaRG_ABCC2: Life Technologies and Expression Analysis (LTEA) Assay for ABC Transporter (ABCC2) using HepaRG (AID 2283464). An outline of the steps: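 Endpoint is ABCC2 transcript level from qRT-PCR, normalized to three housekeeping genes and fitted bidirectionally relative to DMSO. Human HepaRG cells received test chemical for 48 h at up to 100 uM (8 points, half-log steps, 0.5% DMSO), duplicate wells.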

Read-out in experiment [5]: Broad substrate specificity ATP-binding cassette transporter ABCG2 (Homo sapiens) (UniProt Q9UNQ0)
The experiment is described as follows: LTEA_HepaRG_ABCG2: Life Technologies and Expression Analysis (LTEA) Assay for ABC Transporter (ABCG2) using HepaRG (AID 2283465). An outline of the steps:
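Gene expression of ABCG2 in HepaRG liver cells is quantified by qRT-PCR following 48 h exposure across an eight-point series topping at 100 uM. Values come from bidirectional fitting relative to DMSO vehicle.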

Read-out in experiment [6]: ATP-citrate lyase (ACLY), ACLY (gene 47)
In words: LTEA_HepaRG_ACLY: Life Technologies and Expression Analysis (LTEA) Assay for ATP-citrate lyase (ACLY) using HepaRG (AID 2283466). An outline of the steps:
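ACLY expression changes in human HepaRG liver cells are quantified by qRT-PCR after 48 h exposure to test chemicals (maximum 100 uM, half-log steps). Values are fitted in both directions relative to 0.5% DMSO vehicle.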

Read-out in experiment [7]: Peroxisomal acyl-coenzyme A oxidase 1 (ACOX1) gene, ACOX1 (gene 51)
The experiment is described as follows: LTEA_HepaRG_ACOX1: Life Technologies and Expression Analysis (LTEA) Assay for Peroxisomal acyl-coenzyme A oxidase 1 (ACOX1) gene using HepaRG (AID 2283467). The gist of the method:
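Human HepaRG hepatic cultures, 48 h treatment with test chemicals up to 100 uM. ACOX1 expression read by qRT-PCR relative to 0.5% DMSO vehicle.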

Read-out in experiment [8]: Alkaline Phosphatase, Placental (ALPP) gene, ALPP (gene 250)
The experiment is described as follows: LTEA_HepaRG_ALPP: Life Technologies and Expression Analysis (LTEA) Assay for Alkaline Phosphatase, Placental (ALPP) gene using HepaRG (AID 2283468). An outline of the steps:
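ALPP transcript level, measured by qRT-PCR and normalized to three housekeeping genes (ACTB, GAPDH, POLR2A), after 48 h dosing of differentiated HepaRG in serum-free induction medium. Top concentration 100 uM with half-log dilutions (8 points, 0.5% DMSO, duplicates); bidirectional fitting relative to DMSO.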

Read-out in experiment [9]: Bcl-2 (BAD) gene, BAD (gene 572)
The experiment is described as follows: LTEA_HepaRG_BAD: Life Technologies and Expression Analysis (LTEA) Assay for Bcl-2 (BAD) gene using HepaRG (AID 2283469). The gist of the method:
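Activity values reflect up- or down-regulation of BAD mRNA in human HepaRG hepatic cells treated 48 h in serum-free medium, with eight-point half-log dosing capped at 100 uM and 0.5% DMSO vehicle.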

Read-out in experiment [10]: Bcl-2 (BAX) gene, BAX (gene 581)
The experiment is described as follows: LTEA_HepaRG_BAX: Life Technologies and Expression Analysis (LTEA) Assay for Bcl-2 (BAX) gene using HepaRG (AID 2283470). The gist of the method: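 Gene expression measured by Fluidigm qRT-PCR with three housekeeping genes for normalisation. HepaRG cells, plated 48 h beforehand, treated 48 h at up to 100 uM (8-point, half-log) in 0.5% DMSO. Bidirectional fitting versus DMSO.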

Read-out in experiment [11]: adenosine kinase (ADK) gene, ADK (gene 132)
In words: LTEA_HepaRG_ADK: Life Technologies and Expression Analysis (LTEA) Assay for adenosine kinase (ADK) gene using HepaRG (AID 2283471). The gist of the method:
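ADK expression quantified by qRT-PCR, normalised to three housekeeping genes, after 48 h exposure of HepaRG cells to eight concentrations (top 100 uM, half-log steps, duplicate, 0.5% DMSO). Up- or down-regulation fitted relative to vehicle.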

Read-out in experiment [12]: Alpha-fetoprotein (AFP) gene, AFP (gene 174)
In words: LTEA_HepaRG_AFP: Life Technologies and Expression Analysis (LTEA) Assay for Alpha-fetoprotein (AFP) gene using HepaRG (AID 2283472). An outline of the steps: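 AFP transcript measured by TaqMan qRT-PCR with three housekeeping genes for normalization, after 48 h chemical treatment of HepaRG cells (top 100 uM, half-log steps, 0.5% DMSO). Gain or loss fitted against vehicle.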

Read-out in experiment [13]: BCL2L11 (gene 10018)
In words: LTEA_HepaRG_BCL2L11: Life Technologies and Expression Analysis (LTEA) Assay for Bcl-2 (BCL2L11) gene using HepaRG (AID 2283473). The gist of the method:
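BCL2L11 transcript levels are measured by Fluidigm qRT-PCR, normalized to three housekeeping genes. HepaRG cultures were plated 48 h, then treated 48 h with test chemical (top 100 uM, half-log, 0.5% DMSO vehicle); curves were fitted bidirectionally against DMSO.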

Read-out in experiment [14]: Apolipoprotein A-V (APOA5) gene, APOA5 (gene 116519)
In words: LTEA_HepaRG_APOA5: Life Technologies and Expression Analysis (LTEA) Assay for Apolipoprotein A-V (APOA5) gene using HepaRG (AID 2283474). An outline of the steps: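 APOA5 transcript levels were quantified by qRT-PCR, normalized to three housekeeping genes, after 48 h chemical treatment of HepaRG cells (8 points, 100 uM maximum, half-log steps, 0.5% DMSO). Curves fitted in both directions against vehicle.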

Read-out in experiment [15]: Apoptosis regulator Bcl-2 (Homo sapiens) (UniProt P10415)
The experiment is described as follows: LTEA_HepaRG_BCL2: Life Technologies and Expression Analysis (LTEA) Assay for Bcl-2 gene using HepaRG (AID 2283475). An outline of the steps: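 qRT-PCR of BCL2 transcript, normalized to three housekeeping genes (ACTB, GAPDH, POLR2A), after 48 h chemical exposure of HepaRG cells; concentrations top 100 uM with half-log dilutions, 0.5% DMSO vehicle, duplicates; changes up or down fitted relative to vehicle.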

Read-out in experiment [16]: Bcl-2 (BID) gene, BID (gene 637)
The experiment is described as follows: LTEA_HepaRG_BID: Life Technologies and Expression Analysis (LTEA) Assay for Bcl-2 (BID) gene using HepaRG (AID 2283476). The gist of the method: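 Duplicate 48 h treatments of HepaRG cells in serum-free induction medium spanned 100 uM downward in half-log steps, 0.5% DMSO. Transcript change quantified by qRT-PCR against three housekeeping genes, fitted up or down versus DMSO.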

Read-out in experiment [17]: Caspase-3 (Homo sapiens) (UniProt P42574)
In words: LTEA_HepaRG_CASP3: Life Technologies and Expression Analysis (LTEA) Assay for cysteine-aspartic acid protease (CASP3) using HepaRG (AID 2283477). An outline of the steps:
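Expression of CASP3 was quantified by TaqMan qRT-PCR against three housekeeping genes (ACTB, GAPDH, POLR2A), bidirectionally versus 0.5% DMSO. HepaRG cultures received compounds in duplicate, top 100 uM with half-log steps, for 48 h in serum-free induction medium.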

Read-out in experiment [18]: Cytochrome P450 (CYP24A1), CYP24A1 (gene 1591)
The experiment is described as follows: LTEA_HepaRG_CYP24A1: Life Technologies and Expression Analysis (LTEA) Assay for Cytochrome P450 (CYP24A1) using HepaRG (AID 2283478). The gist of the method:
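mRNA of CYP24A1 quantified by TaqMan qRT-PCR (ACTB/GAPDH/POLR2A normalization) after 48 h chemical exposure of HepaRG cells, top concentration 100 uM, half-log steps, 0.5% DMSO vehicle, duplicates. Curves fitted bidirectionally against DMSO baseline.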

Read-out in experiment [19]: Cytochrome P450 (CYP1A2), CYP1A2 (gene 1544)
In words: LTEA_HepaRG_CYP1A2: Life Technologies and Expression Analysis (LTEA) Assay for Cytochrome P450 (CYP1A2) using HepaRG (AID 2283479). The gist of the method: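 CYP1A2 transcript measured by TaqMan qRT-PCR against three housekeeping genes after 48-hour chemical exposure of HepaRG cells. Eight-point half-log series topping at 100 uM in 0.5% DMSO, duplicates; gain or loss fitted relative to vehicle.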

Activity calls are given as the source filed them. Rule for the calls: active = hit-call score of the fitted dose curve at least 0.9, where 1 is the maximum; inactive = score below 0.9.

Sequence of Caspase-3 (Homo sapiens) (P42574 whole entry, looked up): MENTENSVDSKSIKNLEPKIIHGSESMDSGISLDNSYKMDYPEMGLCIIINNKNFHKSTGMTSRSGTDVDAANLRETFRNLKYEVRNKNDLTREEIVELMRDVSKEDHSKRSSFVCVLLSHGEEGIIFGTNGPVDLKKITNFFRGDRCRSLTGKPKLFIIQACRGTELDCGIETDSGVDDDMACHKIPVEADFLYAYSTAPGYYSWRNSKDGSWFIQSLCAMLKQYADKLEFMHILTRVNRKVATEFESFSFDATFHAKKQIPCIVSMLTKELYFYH
Sequence of Broad substrate specificity ATP-binding cassette transporter ABCG2 (Homo sapiens) (Q9UNQ0 whole entry, looked up): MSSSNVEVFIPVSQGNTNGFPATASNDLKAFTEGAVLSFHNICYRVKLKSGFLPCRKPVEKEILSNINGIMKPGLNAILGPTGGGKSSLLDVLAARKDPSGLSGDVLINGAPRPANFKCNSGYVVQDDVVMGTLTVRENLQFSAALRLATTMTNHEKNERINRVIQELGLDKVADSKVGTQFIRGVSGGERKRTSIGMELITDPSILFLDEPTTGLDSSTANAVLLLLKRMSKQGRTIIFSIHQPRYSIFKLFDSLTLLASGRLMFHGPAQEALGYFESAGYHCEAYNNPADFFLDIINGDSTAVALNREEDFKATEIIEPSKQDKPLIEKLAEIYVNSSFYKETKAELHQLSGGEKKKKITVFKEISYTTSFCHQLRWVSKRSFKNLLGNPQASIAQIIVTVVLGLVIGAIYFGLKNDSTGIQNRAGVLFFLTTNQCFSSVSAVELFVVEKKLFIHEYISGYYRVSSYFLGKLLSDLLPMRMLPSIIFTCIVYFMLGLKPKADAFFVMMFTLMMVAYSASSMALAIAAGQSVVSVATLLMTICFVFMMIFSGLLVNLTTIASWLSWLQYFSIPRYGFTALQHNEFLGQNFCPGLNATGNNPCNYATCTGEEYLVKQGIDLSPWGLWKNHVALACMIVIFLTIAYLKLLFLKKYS
Sequence of Apoptosis regulator Bcl-2 (Homo sapiens) (P10415 whole entry, looked up): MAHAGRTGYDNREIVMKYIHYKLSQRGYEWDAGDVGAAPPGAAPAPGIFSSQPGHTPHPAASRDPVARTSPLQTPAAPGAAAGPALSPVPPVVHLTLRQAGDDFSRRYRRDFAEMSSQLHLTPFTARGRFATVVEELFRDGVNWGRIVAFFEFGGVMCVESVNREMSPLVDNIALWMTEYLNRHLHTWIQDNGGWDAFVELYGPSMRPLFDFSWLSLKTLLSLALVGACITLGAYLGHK

Regarding `CCN(CC)c1ccccc1`, the result in experiment [1], in [2], in experiment [3], in experiment [4], in experiment [5] and in [6] was inactive. Further, the result in [7], in experiment [8], in experiment [9], in [10], in experiment [11] and in [12] was inactive. Also, the compound was classed as inactive in experiment [13], in experiment [14], in experiment [15], in experiment [16], in [17] and in experiment [18]. For the same compound, the AC50 in [19] was 39 µM (active).

Regarding `CCCCN(CCCC)SN(C)C(=O)Oc1cccc2c1OC(C)(C)C2`, the AC50 in experiment [1] is 23.2 µM (active). For the same compound, the outcome in experiment [2], in experiment [3], in [4], in experiment [5], in [6] and in experiment [7] was inactive. The outcome in experiment [8], in [9], in experiment [10], in experiment [11], in experiment [12] and in experiment [13] was inactive. Further, the compound was classed as inactive in experiment [14], in [15], in experiment [16], in [17], in experiment [18] and in [19].

In the case of `Cc1ccc(O)cc1C`, the call in experiment [2], in experiment [3], in experiment [4], in experiment [5], in experiment [6] and in experiment [7] was inactive. The outcome in [8], in experiment [9], in experiment [10], in [11], in experiment [12] and in experiment [13] was inactive. The result in experiment [14], in experiment [15], in [16] and in experiment [17] was inactive.

`Nc1ccc2ccccc2c1`: the call in experiment [1], in [2], in experiment [3], in experiment [4], in experiment [5] and in experiment [6] was inactive. Moreover, the outcome in experiment [7], in experiment [8], in experiment [9], in experiment [10], in experiment [11] and in [12] was inactive. Besides, the call in experiment [13], in experiment [14], in experiment [15], in experiment [16], in experiment [17] and in experiment [18] was inactive. The AC50 in experiment [19] was 33.1 µM (active).

Take `O=P(Oc1ccccc1)(Oc1ccccc1)Oc1ccccc1`: the AC50 in experiment [1] is 5.73 µM (active); in [4], 8.94 µM (active); in experiment [5] it was 8.36 µM (active); in experiment [6], 71.6 µM (active); in [12], 50 µM (active); in experiment [14], 50 µM (active). In addition, the half-maximal activity concentration (AC50) was 80.4 µM (active) in experiment [15] and 27.4 µM (active) in experiment [19]. For the same compound, the compound was classed as inactive in experiment [2], in experiment [3], in experiment [7], in [9], in [10] and in experiment [11]. Besides, the result in [13], in [16], in experiment [17] and in [18] was inactive.

Consider `O=C(O)C1C(C(=O)O)C2(Cl)C(Cl)=C(Cl)C1(Cl)C2(Cl)Cl` (stereo not given), for which the outcome in experiment [1], in experiment [2], in experiment [3], in experiment [4], in experiment [5] and in experiment [6] was inactive. Besides, the compound was called inactive in experiment [7], in experiment [8], in experiment [9], in [10], in [11] and in experiment [12]. Moreover, the outcome in experiment [13], in experiment [14], in [15], in experiment [16], in experiment [17] and in [18] was inactive. The result in [19] was inactive.

Broadly, the AC50 is the concentration at which the activity in the assay is half-maximal.
